# Data published in PubChem BioAssay (EPA / NIEHS).
# “And” between values parts separate entries of the source, which are not always exact repeats. Equal entries are not always repeated. The source made the active and inactive calls. How the source made its calls: active means hit-call score of the fitted dose curve at least 0.9, where 1 is the maximum; inactive means score below 0.9.
# Read-out: Monocyte Chemoattractant Protein-1 (MCP1), CCL2 (gene 6347)
# Assay: BSK_3C_MCP1: BioMAP Diversity Plus: 3C Assay for Monocyte Chemoattractant Protein-1 (MCP1) Biomarker Activity (AID 2283017)
# Conditions: primary human endothelial cells (HUVEC); actives raise or lower the signal
# Description: BSK_3C is a cell-based, multiplexed-readout assay that uses umbilical vein endothelium, a human vascular primary cell, with measurements taken at 24 hours after chemical dosing in a 96-well plate.BSK_3C_MCP1 is an assay component measured in the BSK_3C assay. It measures MCP-1 antibody related to regulation of gene expression using ELISA technology.Data from the assay component BSK_3C_MCP1 was analyzed into 1 assay endpoint. This assay endpoint, BSK_3C_MCP1, was analyzed with bidirectional fitting relative to DMSO as the negative control and baseline of activity. Using a type of binding reporter, gain or loss-of-signal activity can be used to understand changes in the signaling as they relate to the gene CCL2. Furthermore, this assay endpoint can be referred to as a primary readout, because this assay has produced multiple assay endpoints where this one serves a signaling function. To generalize the intended target to other relatable targets, this assay endpoint is annotated to the cytokine intended target family, where the subfamily is chemotactic factor.
# The levels of cell surface (or secreted, indicated by the prefix "s") biomarker endpoints were measured by ELISA. Overt cytotoxicity to cells in confluent adherent cultures (all systems other than the BT system) was assessed by measuring total protein levels using sulforhodamine B (SRB) staining in parallel cultures at the time of biomarker measurements, indicated as SRB endpoints. For proliferation assays for adherent cell types, individual cell types are cultured at sub-confluence and relative cell numbers quantified by SRB staining at time points optimized for each system (48 h: 3C and CASM3C systems; 72 h: BT and HDF3CGF systems; 96 h: SAg system). SRB was performed by staining cells with 0.1% SRB after fixation with 10% TCA and reading wells at 560 nm.Viability and proliferation of PBMC (T cells) was quantified by Alamar Blue reduction for the SAg and BT systems. For PBMC viability (referred to as PBMC Cytotoxicity within the assay endpoint names), cells were plated (75,000/well in a 96-well plate) and then chemical samples added for 1 h before addition of activators, SEB and TSST-1 (20 ng/mL final concentration each). Cells were incubated for 90 h. Then, Alamar Blue (20 uL/well) (Invitrogen, Cat DAL1100) was added for 6 h, and the plates were read with a fluorescence microplate reader at 546/580 nm (excitation/emission). For PBMC proliferation, cells were plated and activated as above but incubated for only 16 h prior to addition of Alamar Blue. Plates were read after 6 h.
Compound,AC50,outcome
CCCCCCCCCCCCCCCC[N+](C)(C)CC,2.66 µM (active),–
O=c1c2ccccc2oc2ccccc12,–,inactive
CN1C(=O)N(C)C(O)C1O (stereo unspecified),–,inactive
COCc1c(C(C)C)nc(C(C)C)c(/C=C/[C@@H](O)C[C@@H](O)CC(=O)O)c1-c1ccc(F)cc1,4.73 µM (active),–
CCCCC/C=C\C/C=C\CCCCCCCC(=O)OC,34.4 µM (active),–
O=C(Cl)c1cc(C(=O)Cl)cc(C(=O)Cl)c1,11.6 µM (active),–
O=C(c1ccc(O)cc1)c1ccc(O)cc1O,–,inactive
c1ccc(-c2ccccn2)nc1,–,inactive
CCO[Si](C)(OCC)OCC,–,inactive
C=CCOc1c(Br)cc(Br)cc1Br,20 µM (active),–
S=C(NC1CCCCC1)NC1CCCCC1,–,inactive
c1ccc2c(c1)ccc1ncccc12,5.9 µM (active),–
c1ccc2c(c1)ccc1cc3c(ccc4ccccc43)cc12,–,inactive
Nc1ccc(N)c(Cl)c1,32.4 µM (active) and 31.9 µM (active),–
O=Nc1ccc(O)cc1,–,inactive
O=C1CCCN1CCO,–,inactive
C=CCOCC(O)CCl (stereo unspecified),–,inactive
CO[Si](OC)(OC)c1ccccc1,–,inactive

Compound,AC50,outcome
CCCCCCCCc1ccc(Nc2ccc(CCCCCCCC)cc2)cc1,–,inactive
CCCCNc1ccc(NCCCC)c2c1C(=O)c1ccccc1C2=O,–,inactive
C=C[Si](OC(C)=O)(OC(C)=O)OC(C)=O,–,inactive
O=C(Nc1ccccc1SSc1ccccc1NC(=O)c1ccccc1)c1ccccc1,8.27 µM (active),–
CCOC(=O)c1ccccc1C(=C1C=C(Br)C(=O)C(Br)=C1)c1cc(Br)c(O)c(Br)c1,21.6 µM (active) and 20.9 µM (active),–
C=CC(=O)OCC(Br)CBr (stereo unspecified),31.8 µM (active),–
COc1ccc2nc(N)sc2c1,–,inactive
CCCCC(CC)COCC1CO1 (stereo unspecified),–,inactive
C=CC=CC=CCCCCC,–,inactive
C#CC1(O)CC[C@H]2[C@@H]3CCC4=CCCC[C@@H]4[C@H]3CC[C@@]21C (stereo partly specified),11 µM (active),–
CCO[Si](CCCN=C=O)(OCC)OCC,–,inactive
CCOc1nc(F)cc2nc(S(=O)(=O)Nc3c(Cl)cccc3C(=O)OC)nn12,–,inactive
CC(C)(c1cc(Br)c(OCCO)c(Br)c1)c1cc(Br)c(OCCO)c(Br)c1,11.7 µM (active),–
CC(C)C(=O)C(C)C,–,inactive
CC1OC1C1CCC2(C)OC2C1 (stereo unspecified),–,inactive
CCCCC(CC)COC(=O)c1ccccc1O (stereo unspecified),15.9 µM (active),–
N#[N+]c1ccc2c(S(=O)(=O)[O-])cccc2c1O,–,inactive
C/C=C\C/C=C/CCCCCCCCOC(C)=O,–,inactive
